In assay [1] the target is ATP-dependent 6-phosphofructokinase (Trypanosoma brucei brucei) (UniProt O15648). Kind of assay: qHTS Assay to Find Inhibitors of T. brucei phosphofructokinase: hit validation (AID 492961).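 Note: luminescence reports ADP formed as PFK phosphorylates fructose-6-phosphate with ATP; series mostly up to about 51 µM; % is set by controls: 0 for no effect and ±100 for the full control effect.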 The method in brief:
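Inhibition of parasite PFK is measured as reduced ADP formation, quantified via luciferase after ATP depletion. Assay used 0.1 mM ATP, 0.5 mM F6P, 1.25 nM enzyme, 45 min incubation.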

In assay [2] the target is Ubiquitin carboxyl-terminal hydrolase 1 (Homo sapiens) (UniProt O94782). Kind of assay: Inhibitors of USP1/UAF1: Pilot qHTS (AID 504865).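 Note: rhodamine fluorescence freed from ubiquitin-rhodamine substrate followed over time; top concentration of the series differs between compounds; % is set by controls: 0 for no effect and ±100 for the full control effect; nearly all actives have a fitted effect of over 35% in size.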 The method in brief: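 In 50mM HEPES pH 7.8 containing 0.5mM EDTA, 1mM TCEP, 0.1 mg/ml BSA and 0.01% Tween-20, 1nM USP1/UAF1 is exposed to compound for 15 min, then Ub-Rho (150nM final) is added and fluorescence is read over time.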
(In general: In qHTS, concentration-response curves come from the screen itself.)

The target of assay [3] is Transient receptor potential cation channel subfamily V member 1 (Homo sapiens) (UniProt Q8NER1). Nature of the assay: HTS Assay for Compounds that Act as Enhancers of the Vanilloid Receptor 1 (AID 488979). Note: 0% is about no effect. The gist of the method:
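TRPV1 cells loaded with Fluo-8 calcium dye; compound added and Ca2+ signal (ex 480/em 520 nm) followed 3 min, then capsaicin at EC20 added and read 2 more min to detect enhancement.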

In assay [4] the target is D(1A) dopamine receptor (Homo sapiens) (UniProt P21728). Kind of assay: HTS Assay for Allosteric Agonists of the Human D1 Dopamine Receptor: Primary Screen for Agonists (AID 488981). Note: 0% is about no effect. The gist of the method:
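Tetracycline-induced HEK293 Trex D1 cells with forced coupling to calcium, loaded with no-wash calcium dye; kinetic fluorescence read 180 s after compound addition for agonism, then a further 180 s after an EC20 dopamine challenge for potentiation.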

The nature of assay [5]: Validation screen for small molecules that induce genotoxicity in human embryonic kidney (HEK293T) cells expressing luciferase-tagged ELG1 (AID 493106). Note: 0% is about no effect. The gist of the method: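 In this validation screen, increased ELG1-luciferase signal flags compounds causing genetic stress. HEK293T reporter cells are treated 16 hr (37 °C, 5% CO2), developed with ONE-Glo for 30 min at room temperature, and imaged on a CCD-based reader.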

The target of assay [6] is ATPase family AAA domain-containing protein 5 (Homo sapiens) (UniProt Q96QE3). Kind of assay: Validation screen for small molecules that inhibit ELG1-dependent DNA repair in human embryonic kidney (HEK293T) cells expressing luciferase-tagged ELG1 (AID 493107).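 Note: cells co-treated with the DNA-damaging agent 5-fluorouridine alongside compound; series mostly up to about 46 µM; % is set by controls: 0 for no effect and ±100 for the full control effect; inhibitors lower the ELG1-luciferase luminescence signal; nearly all actives have a fitted effect of over 70% in size.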 The method in brief: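 Compounds reducing 5-fluorouridine-driven ELG1-luciferase signal in HEK293T cells were scored; exposure lasted 16 hr at 37 °C with luminescence detected via ONE-Glo.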

For assay [7], the target named is Thyrotropin-releasing hormone receptor (Homo sapiens) (UniProt P34981). Kind of assay: qHTS for Small Molecule Agonists and Allosteric Enhancers of Human TRH Receptor: Validation Screen for Agonists (AID 493127;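 active = calcium activation more than 3 SD above the typical response in the agonist read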;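 note: intracellular calcium rise by fluo-8 fluorescence before TRH EC20 addition; 0% is about no effect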). To be noted: TRH receptor agonist cell assay; at 2 µM; stronger effect = higher value. The method in brief:
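Kinetic fluorescence assay of agonist-induced calcium release: overnight-plated TRHR cells, room-temperature fluo-8 loading, baseline then compound addition with per-second reads.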

Assay [8] is described as follows: Nrf2 qHTS screen for inhibitors: Validation (AID 493153; active = well fitted inhibition curve with a large enough effect in the main read-out, with a control signal flat, not every such curve was filed as active). To be noted: viability change: measured here: cytotoxicity max response. The gist of the method: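 In this counterscreened reporter format, each well gives two signals: CellTiter-Fluor fluorescence for cytotoxicity and ARE-luciferase luminescence for Nrf2 function. A549 ARE_Fluc cells in 5% FBS OPTI-MEM were exposed to compound titrations for 18-24 h.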

The nature of assay [9]: qHTS for Inhibitors of Cell Surface uPA Generation: Validation Assay (AID 493164).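 Note: RAW 264.7 macrophage cells exposed to compound for 18 h; 0% is about no effect.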 The method in brief:
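Compounds are titrated over seven points (2.45 nM–38.3 uM final) onto pre-plated RAW 264.7 cells and incubated for 18 h. Retained intracellular ATP, measured with ATP-Lite, indicates blocked lethal factor entry.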

In assay [10] the target is Galactokinase (Homo sapiens) (UniProt P51570). Nature of the assay: qHTS Validation Assay for Inhibitors of Human Galactokinase (GALK) (AID 493189). Note: 0% is about no effect. The gist of the method:
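5 nM GALK / 100 uM galactose / 35 uM ATP, 20 mM HEPES pH8.0, 5 mM MgCl2, 60 mM NaCl, 1 mM DTT, 0.01% BSA (final). RT 1 h; Kinase-Glo Plus luminescence.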

Assay [11] is described as follows: Validation screen for small molecules that induce DNA re-replication in SW480 colon adenocarcinoma cells (AID 504364). Note: 0% is about no effect. The gist of the method: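 Hoechst-stained SW480 nuclei, imaged at 405 nm excitation after 48 hr compound exposure, were counted for elevated DNA content as the re-replication signal.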
Assay [12] deals with Phosphoglycerate kinase, glycosomal (Trypanosoma brucei brucei) (UniProt P07378). Nature of the assay: qHTS Validation Assay to Find Inhibitors of Phosphoglycerate Kinase (AID 504547).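 Note: control wells lack PGK and mark full inhibition.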 The gist of the method:
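Compounds are pinned into the substrate/PGK mixture, and GAPDH (100nM final) is added to start the reaction by producing 1,3-BPG. After 60 minutes at room temperature, Kinase-Glo Plus is added and luminescence is measured 10 minutes later.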

Assay [13] addresses phosphoglycerate mutase (Leishmania major) (UniProt Q4Q090). Nature of the assay: qHTS Validation Assay to Find Inhibitors of Phosphoglycerate Mutase (AID 504548). Note: series mostly up to about 58 µM; % is set by controls: 0 for no effect and ±100 for the full control effect. The gist of the method:
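Lm PGAM 1.25nM final; 100 mM TEA pH 7.6, 5 mM MgCl2, 0.01% Tween-20; 45 min RT; Kinase-GloPlus, 10 min; end-point luminescence. Enzyme-free wells as negative controls.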

Assay [14] can be described thus: qHTS for Inhibitors of ATXN expression: Validation of Cytotoxic Assay (AID 588349). Note: % is set by controls: 0 for no effect and ±100 for the full control effect. The method in brief: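 Toxicity of test compounds toward HEK293 cells is scored from cellular ATP content measured by CellTiter Glo. Cells receive titrated doses and incubate 72 hr at 37 degrees C beforehand.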
The nature of assay [15]: qHTS for Inhibitors of ATXN expression: Validation (AID 588378). Note: series mostly up to about 57 µM; % is set by controls: 0 for no effect and ±100 for the full control effect; nearly all actives have a fitted effect of over 75% in size. The method in brief:
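Compounds were pinned onto attached HEK293 cells carrying an ATXN2-firefly luciferase construct and incubated 24 hrs at 37 degrees C. Each well then received a fluorescent viability reagent followed by luciferase substrate for end-point luminescence.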

In assay [16] the target is Thyrotropin receptor (Homo sapiens) (UniProt P16473). Kind of assay: qHTS Assay for Antagonists of the Thyroid Stimulating Hormone Receptor (AID 488980). Note: series mostly up to about 58 µM; 0% is about no effect. The method in brief: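 Readout is cAMP by HTRF competition between cellular cAMP and cAMP-d2 for a cryptate-labelled antibody. Antagonism was assessed in TSHR-transfected HEK293 cells stimulated with 4 nM TSH (EC80, final) in the presence of RO 20-1724.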

Assay [17] concerns the target Peptidyl-prolyl cis-trans isomerase NIMA-interacting 1 (Homo sapiens) (UniProt Q13526). Kind of assay: qHTS Validation Assay to Find Inhibitors of Pin1 (AID 504536; active = well fitted inhibition curve with a large enough effect in the polarisation, with a control signal flat, not every such curve was filed as active; the % refers to the polarisation;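 note: 0% = full Pin1 enzyme wells and -100% = no-enzyme wells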). The method in brief:
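Fluorescence polarization competition: compounds (titration) displace HiFluor-488-labeled Pin1-1b peptide from Pin1 (0.3 uM final) in pH 7.5 HEPES buffer with DTT, 10 min at room temperature; %Activity normalized to no-enzyme wells, curves fitted.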

A short description of assay [18]: Inducers of the Endoplasmic Reticulum Stress Response (ERSR) in human glioma: Validation (AID 504836). Note: 0% is about no effect. The method in brief: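 Stably transfected U87-MG glioma cells carrying a GRP78-based luciferase sensor; 16 h compound incubation. Luminescence end-point read 10 min after Bright-Glo addition at room temperature.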
The target of assay [19] is DNA dC->dU-editing enzyme APOBEC-3G (Homo sapiens) (UniProt Q9HC16). Nature of the assay: qHTS for inhibitors of Vif-A3G interactions: Validation (AID 588379). Note: 0% is about no effect. The gist of the method: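 Yellow fluorescence (Ex 488, Em 500-530) of Vif-coexpressing HeLa A3G-eYFP cells, scanned by Acumen cytometer, reports blocked A3G degradation. Cells plated at 700/well overnight at 37 deg C before compound addition, then a further overnight compound incubation at 37 deg C.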

SMILES strings stand for the structures. Results filed as inconclusive are left out. The source made the active and inactive calls. Unless noted, calls come from the whole dose curve; as a rule, active = well fitted curve in the direction sought with a large enough effect; inconclusive = small, poorly fitted or top-dose-only effect, or another doubt; inactive = no such curve, though single readings can be large; an effect the other way counts as inactive or inconclusive.

ATP-dependent 6-phosphofructokinase (Trypanosoma brucei brucei), sequence (O15648 whole entry, looked up): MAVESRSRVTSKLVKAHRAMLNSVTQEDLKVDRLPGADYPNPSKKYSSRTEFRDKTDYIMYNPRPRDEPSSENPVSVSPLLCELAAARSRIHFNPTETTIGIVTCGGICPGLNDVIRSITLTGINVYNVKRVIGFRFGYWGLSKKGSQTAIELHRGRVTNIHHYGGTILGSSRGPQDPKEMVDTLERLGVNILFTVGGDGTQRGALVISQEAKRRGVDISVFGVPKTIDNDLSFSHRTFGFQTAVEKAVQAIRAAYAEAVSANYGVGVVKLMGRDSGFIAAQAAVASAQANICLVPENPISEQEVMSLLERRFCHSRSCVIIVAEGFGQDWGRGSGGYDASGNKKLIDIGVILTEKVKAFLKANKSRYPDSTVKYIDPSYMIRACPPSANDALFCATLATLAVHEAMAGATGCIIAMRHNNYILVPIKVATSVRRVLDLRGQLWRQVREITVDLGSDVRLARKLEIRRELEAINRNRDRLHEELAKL
Peptidyl-prolyl cis-trans isomerase NIMA-interacting 1 (Homo sapiens), sequence (Q13526 whole entry, looked up): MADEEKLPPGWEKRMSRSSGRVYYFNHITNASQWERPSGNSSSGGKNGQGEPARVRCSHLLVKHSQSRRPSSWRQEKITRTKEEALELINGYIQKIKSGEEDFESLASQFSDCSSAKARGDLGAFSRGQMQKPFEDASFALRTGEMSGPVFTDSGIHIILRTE
D(1A) dopamine receptor (Homo sapiens), sequence (P21728 whole entry, looked up): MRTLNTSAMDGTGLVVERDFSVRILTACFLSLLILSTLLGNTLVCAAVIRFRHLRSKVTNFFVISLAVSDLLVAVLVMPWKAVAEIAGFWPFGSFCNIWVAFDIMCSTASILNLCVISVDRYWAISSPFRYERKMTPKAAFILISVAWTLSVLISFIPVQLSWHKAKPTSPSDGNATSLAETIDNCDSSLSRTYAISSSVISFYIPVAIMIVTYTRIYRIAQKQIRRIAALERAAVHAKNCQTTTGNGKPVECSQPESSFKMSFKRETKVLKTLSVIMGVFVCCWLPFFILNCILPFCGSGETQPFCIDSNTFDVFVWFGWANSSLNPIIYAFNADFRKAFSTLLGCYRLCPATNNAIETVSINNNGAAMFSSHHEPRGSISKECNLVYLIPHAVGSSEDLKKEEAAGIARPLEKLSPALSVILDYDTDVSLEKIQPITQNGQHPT
Phosphoglycerate kinase, glycosomal (Trypanosoma brucei brucei), sequence (P07378 whole entry, looked up): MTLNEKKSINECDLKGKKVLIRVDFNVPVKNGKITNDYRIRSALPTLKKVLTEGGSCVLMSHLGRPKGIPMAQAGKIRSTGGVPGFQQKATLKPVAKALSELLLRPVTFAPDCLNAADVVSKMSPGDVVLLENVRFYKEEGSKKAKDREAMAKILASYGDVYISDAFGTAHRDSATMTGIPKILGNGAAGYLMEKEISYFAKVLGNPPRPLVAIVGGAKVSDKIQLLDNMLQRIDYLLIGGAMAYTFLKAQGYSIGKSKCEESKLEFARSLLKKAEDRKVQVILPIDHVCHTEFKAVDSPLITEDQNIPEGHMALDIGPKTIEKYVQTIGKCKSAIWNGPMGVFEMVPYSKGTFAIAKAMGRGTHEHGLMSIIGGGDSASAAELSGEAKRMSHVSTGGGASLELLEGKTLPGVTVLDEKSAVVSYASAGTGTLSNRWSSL
Thyrotropin receptor (Homo sapiens), sequence (P16473 whole entry, looked up): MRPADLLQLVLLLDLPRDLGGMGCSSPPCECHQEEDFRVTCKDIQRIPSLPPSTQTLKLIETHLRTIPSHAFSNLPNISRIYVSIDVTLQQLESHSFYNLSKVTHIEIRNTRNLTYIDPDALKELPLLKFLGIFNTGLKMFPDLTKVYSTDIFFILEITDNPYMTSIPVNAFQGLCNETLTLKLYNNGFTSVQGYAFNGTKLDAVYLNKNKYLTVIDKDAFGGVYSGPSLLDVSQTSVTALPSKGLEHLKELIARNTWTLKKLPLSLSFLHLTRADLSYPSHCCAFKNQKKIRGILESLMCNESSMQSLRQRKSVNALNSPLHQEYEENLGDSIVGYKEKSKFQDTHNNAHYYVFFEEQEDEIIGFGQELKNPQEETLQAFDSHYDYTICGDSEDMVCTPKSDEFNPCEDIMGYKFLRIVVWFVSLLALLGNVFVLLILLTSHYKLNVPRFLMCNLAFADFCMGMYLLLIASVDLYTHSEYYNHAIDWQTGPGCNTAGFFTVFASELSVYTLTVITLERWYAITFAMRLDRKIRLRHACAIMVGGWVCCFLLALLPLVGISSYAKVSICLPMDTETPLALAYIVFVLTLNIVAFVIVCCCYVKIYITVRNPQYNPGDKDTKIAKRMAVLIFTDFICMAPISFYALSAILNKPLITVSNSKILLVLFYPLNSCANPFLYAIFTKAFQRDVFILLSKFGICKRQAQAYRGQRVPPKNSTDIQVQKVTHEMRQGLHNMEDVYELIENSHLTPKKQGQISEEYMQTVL
phosphoglycerate mutase (Leishmania major), sequence (Q4Q090 1-553): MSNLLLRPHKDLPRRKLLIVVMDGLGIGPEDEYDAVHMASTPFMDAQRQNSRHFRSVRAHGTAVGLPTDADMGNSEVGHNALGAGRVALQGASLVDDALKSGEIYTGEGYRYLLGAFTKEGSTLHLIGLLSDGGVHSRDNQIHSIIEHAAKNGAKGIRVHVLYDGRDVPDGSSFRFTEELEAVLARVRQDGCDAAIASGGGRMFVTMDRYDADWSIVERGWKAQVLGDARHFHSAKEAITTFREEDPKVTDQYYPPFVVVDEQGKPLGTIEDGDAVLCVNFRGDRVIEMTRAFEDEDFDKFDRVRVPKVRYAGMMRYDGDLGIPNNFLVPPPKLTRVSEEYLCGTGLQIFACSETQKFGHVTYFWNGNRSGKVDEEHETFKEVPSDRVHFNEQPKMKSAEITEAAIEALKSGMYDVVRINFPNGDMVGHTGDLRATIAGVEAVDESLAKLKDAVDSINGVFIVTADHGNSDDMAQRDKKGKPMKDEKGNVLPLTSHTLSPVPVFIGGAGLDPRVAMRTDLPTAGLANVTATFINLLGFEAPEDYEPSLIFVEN
ATPase family AAA domain-containing protein 5 (Homo sapiens), sequence (Q96QE3 whole entry, looked up, the tested form may be a part): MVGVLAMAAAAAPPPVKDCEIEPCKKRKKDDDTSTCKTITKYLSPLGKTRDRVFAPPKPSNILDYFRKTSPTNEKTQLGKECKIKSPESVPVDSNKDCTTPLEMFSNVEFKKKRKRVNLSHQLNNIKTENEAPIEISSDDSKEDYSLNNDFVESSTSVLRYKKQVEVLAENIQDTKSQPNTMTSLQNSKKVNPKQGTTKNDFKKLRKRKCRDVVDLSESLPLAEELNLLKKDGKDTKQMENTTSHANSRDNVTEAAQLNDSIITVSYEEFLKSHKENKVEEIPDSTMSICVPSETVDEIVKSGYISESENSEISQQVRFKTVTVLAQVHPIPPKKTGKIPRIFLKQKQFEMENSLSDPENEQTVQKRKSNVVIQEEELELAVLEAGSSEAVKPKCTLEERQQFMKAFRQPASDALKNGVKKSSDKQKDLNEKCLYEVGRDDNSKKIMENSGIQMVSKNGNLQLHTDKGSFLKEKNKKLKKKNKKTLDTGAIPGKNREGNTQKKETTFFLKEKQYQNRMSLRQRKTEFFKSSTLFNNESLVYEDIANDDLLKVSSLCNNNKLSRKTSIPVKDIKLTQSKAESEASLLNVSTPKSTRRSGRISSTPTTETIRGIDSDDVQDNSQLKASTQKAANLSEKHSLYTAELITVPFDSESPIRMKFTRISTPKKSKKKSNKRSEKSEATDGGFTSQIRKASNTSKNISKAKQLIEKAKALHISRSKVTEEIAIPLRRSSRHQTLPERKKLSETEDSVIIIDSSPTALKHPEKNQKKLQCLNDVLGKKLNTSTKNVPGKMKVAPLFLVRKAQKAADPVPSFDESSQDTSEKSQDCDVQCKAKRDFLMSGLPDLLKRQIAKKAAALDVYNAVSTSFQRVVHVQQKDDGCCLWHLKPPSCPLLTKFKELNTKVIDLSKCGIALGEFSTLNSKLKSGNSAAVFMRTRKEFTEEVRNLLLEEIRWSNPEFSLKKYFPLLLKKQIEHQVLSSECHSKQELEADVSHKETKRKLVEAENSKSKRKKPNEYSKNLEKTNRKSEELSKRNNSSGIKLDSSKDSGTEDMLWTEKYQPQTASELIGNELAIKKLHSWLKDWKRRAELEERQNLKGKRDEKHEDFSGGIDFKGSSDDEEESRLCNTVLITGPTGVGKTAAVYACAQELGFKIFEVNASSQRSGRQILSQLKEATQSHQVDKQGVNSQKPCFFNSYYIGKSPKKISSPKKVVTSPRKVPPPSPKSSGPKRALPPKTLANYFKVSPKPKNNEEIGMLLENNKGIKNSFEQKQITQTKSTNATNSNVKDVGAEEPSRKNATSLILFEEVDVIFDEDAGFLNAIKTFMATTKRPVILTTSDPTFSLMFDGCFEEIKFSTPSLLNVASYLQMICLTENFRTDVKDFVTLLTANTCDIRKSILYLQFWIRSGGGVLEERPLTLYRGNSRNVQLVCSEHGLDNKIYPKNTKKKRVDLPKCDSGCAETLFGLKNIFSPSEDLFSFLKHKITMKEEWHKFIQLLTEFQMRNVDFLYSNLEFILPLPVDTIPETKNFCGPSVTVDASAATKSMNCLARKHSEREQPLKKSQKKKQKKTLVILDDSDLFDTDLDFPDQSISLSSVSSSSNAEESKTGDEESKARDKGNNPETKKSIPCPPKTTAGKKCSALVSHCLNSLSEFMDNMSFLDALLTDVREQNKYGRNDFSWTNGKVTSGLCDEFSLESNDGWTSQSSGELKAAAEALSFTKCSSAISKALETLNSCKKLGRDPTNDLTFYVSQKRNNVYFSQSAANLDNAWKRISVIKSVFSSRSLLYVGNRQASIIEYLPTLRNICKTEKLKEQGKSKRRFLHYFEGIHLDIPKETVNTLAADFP

For the molecule `Oc1ccc(Cl)cc1`, in [1], the molecule was classed as inactive. In assay [2], the Potency result is “inactive”.

With `C[C@](O)(CS(=O)(=O)c1ccc(F)cc1)C(=O)Nc1ccc(C#N)c(C(F)(F)F)c1`, the molecule was classed as inactive in assay [1].

`CCC1(c2ccc(N)cc2)CCC(=O)NC1=O` (stereo not drawn): the result in [3], in assay [5], in assay [6], in assay [8], in assay [9] and in [10] was inactive. Moreover, the call in [11], in assay [12], in assay [13], in [14] and in [15] was inactive. In addition, the Potency entry in assay [4] and in assay [2] was “inactive” each time. Further, the activation in [7] is 1.56% (inactive). Also, the viability change in [8] was determined as 1.18%.

`CN1C(=O)CCS(=O)(=O)C1c1ccc(Cl)cc1` (stereo not drawn): the outcome in assay [3], in assay [16], in assay [5], in assay [6], in assay [8] and in [9] was inactive. The result in assay [10], in assay [11], in [17], in assay [12], in assay [13] and in assay [18] was inactive. The call in assay [14] and in assay [15] was inactive. In addition, the Potency entry in [4] and in assay [2] was “inactive” each time. In addition, the viability change in assay [8] is -1.88%.

Turning to `O=c1oc2ccccc2c(O)c1Cc1c(O)c2ccccc2oc1=O`, the outcome in assay [1] was inactive.

Consider `Nc1nc(N)nc(NC2CC2)n1`, for which the result in assay [1] was inactive. In addition, in [2], the Potency entry is “inactive”.

As to `COc1ccc2c(c1OC)C(=O)O[C@H]2[C@@H]1c2cc3c(cc2CCN1C)OCO3`, the molecule was classed as inactive in assay [16], in [5], in assay [6], in assay [8], in assay [9] and in [11]. Further, the molecule was classed as inactive in [17], in [12], in assay [13], in assay [18], in [14] and in assay [15]. Besides, the Potency entry in assay [4] and in assay [2] was “inactive” throughout. Moreover, in assay [8], the viability change amounted to 5.02%.

As to `CC(C)=CC1C(C(=O)OCN2C(=O)C3=C(CCCC3)C2=O)C1(C)C` (stereo not drawn), the outcome in assay [1] was inactive.

In the case of `Cc1ncsc1CCCl`, the Potency entry in assay [4] and in assay [2] was “inactive” each time. Besides, the molecule was classed as inactive in [1], in assay [5], in [6], in assay [8], in [9] and in [17]. In addition, the molecule was called inactive in assay [12], in assay [13], in assay [14], in assay [15] and in assay [19]. In assay [8], the viability change stood at 6.84%.

For `O=C(Nc1ccc(Br)cc1)c1cc(Br)cc(Br)c1O`, the result in [1] was inactive.

With `COc1ccc2c(c1)C13CCCC[C@@H]1C(C2)N(C)CC3` (stereo partly drawn), the call in assay [1] was inactive. The Potency entry in [2] is “inactive”.

As for `C[C@]12CCC(=O)C=C1CC[C@@H]1[C@@H]2CC[C@]2(C)C(=O)CC[C@@H]12`, the result in [3], in [16], in [1], in assay [10] and in assay [11] was inactive. The activation in assay [7] is 2.12% (inactive). In assay [2], the Potency entry was “inactive”.

These data come from PubChem BioAssay (NCATS).
